In ChEMBL document CHEMBL2218924, “A broad activity screen in support of a chemogenomic map for kinase signalling research and drug discovery” (Biochem J, 2013):

Columns and labels:
[1] = target: Platelet-derived growth factor receptor alpha (Homo sapiens) (UniProt P16234); conditions: at 1 µM
[2] = target: Platelet-derived growth factor receptor alpha (Homo sapiens) (UniProt P16234); conditions: at 10 µM
[3] = target: Platelet-derived growth factor receptor beta (Homo sapiens) (UniProt P09619); conditions: at 1 µM
Platelet-derived growth factor receptor beta (Homo sapiens), sequence (P09619 whole entry): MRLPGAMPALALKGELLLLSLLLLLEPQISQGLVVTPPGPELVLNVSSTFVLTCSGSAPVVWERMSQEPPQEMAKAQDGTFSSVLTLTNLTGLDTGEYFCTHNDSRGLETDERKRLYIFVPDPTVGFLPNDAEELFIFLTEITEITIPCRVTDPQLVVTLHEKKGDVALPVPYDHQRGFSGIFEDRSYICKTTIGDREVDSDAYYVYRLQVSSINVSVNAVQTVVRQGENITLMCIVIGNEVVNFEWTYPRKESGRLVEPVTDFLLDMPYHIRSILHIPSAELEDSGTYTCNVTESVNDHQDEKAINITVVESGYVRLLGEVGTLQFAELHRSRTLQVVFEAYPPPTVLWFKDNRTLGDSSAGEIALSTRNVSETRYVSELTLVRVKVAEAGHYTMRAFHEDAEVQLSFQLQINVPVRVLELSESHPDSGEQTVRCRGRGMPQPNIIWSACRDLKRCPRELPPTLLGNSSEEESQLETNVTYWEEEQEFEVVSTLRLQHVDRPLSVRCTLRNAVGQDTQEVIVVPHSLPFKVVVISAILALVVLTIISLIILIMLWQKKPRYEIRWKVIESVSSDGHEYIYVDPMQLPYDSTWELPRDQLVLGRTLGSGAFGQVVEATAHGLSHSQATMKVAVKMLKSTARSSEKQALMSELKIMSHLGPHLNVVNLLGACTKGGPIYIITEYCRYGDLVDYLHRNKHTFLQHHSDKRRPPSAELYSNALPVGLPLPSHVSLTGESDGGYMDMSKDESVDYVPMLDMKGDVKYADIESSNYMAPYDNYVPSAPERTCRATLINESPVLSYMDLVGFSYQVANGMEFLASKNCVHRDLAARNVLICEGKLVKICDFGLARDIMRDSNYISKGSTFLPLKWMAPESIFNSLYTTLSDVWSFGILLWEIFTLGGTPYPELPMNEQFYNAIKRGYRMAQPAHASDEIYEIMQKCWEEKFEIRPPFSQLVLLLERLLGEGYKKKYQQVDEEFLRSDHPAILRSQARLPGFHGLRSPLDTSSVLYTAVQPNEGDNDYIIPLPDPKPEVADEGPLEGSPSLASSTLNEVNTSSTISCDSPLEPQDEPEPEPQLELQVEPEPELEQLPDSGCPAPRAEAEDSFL

[4] = target: Platelet-derived growth factor receptor beta (Homo sapiens) (UniProt P09619); conditions: at 10 µM
[5] = target: T1, 3-phosphoinositide-dependent protein kinase 1 (Homo sapiens) (UniProt O15530); conditions: at 1 µM
T1 sequence (whole entry): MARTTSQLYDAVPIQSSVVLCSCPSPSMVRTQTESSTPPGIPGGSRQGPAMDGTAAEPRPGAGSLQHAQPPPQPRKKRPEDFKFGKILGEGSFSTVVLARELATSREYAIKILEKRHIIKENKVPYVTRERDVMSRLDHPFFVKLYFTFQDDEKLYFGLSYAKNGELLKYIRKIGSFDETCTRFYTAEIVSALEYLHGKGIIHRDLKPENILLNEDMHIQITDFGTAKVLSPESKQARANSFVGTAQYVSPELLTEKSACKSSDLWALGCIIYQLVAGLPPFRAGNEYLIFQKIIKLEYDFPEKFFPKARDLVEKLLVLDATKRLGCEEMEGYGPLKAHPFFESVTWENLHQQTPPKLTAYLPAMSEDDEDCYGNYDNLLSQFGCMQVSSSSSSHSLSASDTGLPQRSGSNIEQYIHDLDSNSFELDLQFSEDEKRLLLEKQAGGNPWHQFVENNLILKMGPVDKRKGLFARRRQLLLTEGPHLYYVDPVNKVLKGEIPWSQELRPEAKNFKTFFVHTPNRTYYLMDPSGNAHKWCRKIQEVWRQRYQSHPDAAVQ

[6] = target: T1, 3-phosphoinositide-dependent protein kinase 1 (Homo sapiens); conditions: at 10 µM
[7] = target: cAMP-dependent protein kinase catalytic subunit alpha (Homo sapiens) (UniProt P17612); conditions: at 1 µM
[8] = target: cAMP-dependent protein kinase catalytic subunit alpha (Homo sapiens) (UniProt P17612); conditions: at 10 µM
[9] = target: RAC-gamma serine/threonine-protein kinase (Homo sapiens) (UniProt Q9Y243); conditions: at 1 µM
RAC-gamma serine/threonine-protein kinase (Homo sapiens), sequence (Q9Y243 whole entry): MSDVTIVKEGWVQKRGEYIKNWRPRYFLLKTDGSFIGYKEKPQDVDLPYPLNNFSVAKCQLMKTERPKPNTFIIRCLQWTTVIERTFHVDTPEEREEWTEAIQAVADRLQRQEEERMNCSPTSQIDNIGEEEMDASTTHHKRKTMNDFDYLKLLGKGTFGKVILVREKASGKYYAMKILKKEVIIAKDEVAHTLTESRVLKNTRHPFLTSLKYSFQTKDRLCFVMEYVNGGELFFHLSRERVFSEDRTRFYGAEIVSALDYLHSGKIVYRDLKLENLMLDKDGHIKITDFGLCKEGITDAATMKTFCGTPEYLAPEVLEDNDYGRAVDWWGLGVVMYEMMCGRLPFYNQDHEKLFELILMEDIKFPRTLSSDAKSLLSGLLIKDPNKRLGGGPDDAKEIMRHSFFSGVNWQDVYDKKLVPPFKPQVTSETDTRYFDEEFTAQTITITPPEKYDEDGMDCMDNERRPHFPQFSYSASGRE

[10] = target: RAC-gamma serine/threonine-protein kinase (Homo sapiens) (UniProt Q9Y243); conditions: at 10 µM

Platelet-derived growth factor receptor alpha (Homo sapiens), sequence (P16234 whole entry): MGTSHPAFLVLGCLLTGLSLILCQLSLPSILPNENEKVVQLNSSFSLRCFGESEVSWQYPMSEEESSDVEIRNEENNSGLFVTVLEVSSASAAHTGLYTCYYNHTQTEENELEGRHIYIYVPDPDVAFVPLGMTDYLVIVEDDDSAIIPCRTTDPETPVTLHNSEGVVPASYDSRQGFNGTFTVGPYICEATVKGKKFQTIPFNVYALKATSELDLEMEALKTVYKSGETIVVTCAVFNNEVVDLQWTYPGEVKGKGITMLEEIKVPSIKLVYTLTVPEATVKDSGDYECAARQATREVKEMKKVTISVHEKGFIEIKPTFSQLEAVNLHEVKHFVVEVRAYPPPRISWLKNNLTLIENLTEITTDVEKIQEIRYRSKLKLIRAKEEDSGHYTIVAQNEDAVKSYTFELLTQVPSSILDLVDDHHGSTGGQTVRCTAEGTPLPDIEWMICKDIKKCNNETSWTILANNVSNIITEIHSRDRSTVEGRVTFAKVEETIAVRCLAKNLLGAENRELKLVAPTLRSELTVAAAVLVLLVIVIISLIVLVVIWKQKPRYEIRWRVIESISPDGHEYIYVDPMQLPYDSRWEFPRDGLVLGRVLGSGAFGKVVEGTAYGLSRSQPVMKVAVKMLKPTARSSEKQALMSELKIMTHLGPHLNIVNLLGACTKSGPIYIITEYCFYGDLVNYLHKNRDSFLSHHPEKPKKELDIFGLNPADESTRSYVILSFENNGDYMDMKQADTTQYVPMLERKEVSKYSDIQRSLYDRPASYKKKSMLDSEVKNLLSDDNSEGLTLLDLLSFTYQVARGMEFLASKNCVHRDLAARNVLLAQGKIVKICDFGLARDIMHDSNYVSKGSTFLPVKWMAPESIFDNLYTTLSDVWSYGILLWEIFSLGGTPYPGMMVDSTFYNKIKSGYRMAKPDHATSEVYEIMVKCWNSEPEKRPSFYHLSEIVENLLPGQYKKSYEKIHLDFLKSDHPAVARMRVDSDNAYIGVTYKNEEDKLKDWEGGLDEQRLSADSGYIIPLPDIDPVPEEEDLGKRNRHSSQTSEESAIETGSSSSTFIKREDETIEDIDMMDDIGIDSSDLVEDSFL

| Compound | residual activity [1] [%] | residual activity [2] [%] | residual activity [3] [%] | residual activity [4] [%] | residual activity [5] [%] | residual activity [6] [%] | residual activity [7] [%] | residual activity [8] [%] | residual activity [9] [%] | residual activity [10] [%] |
| --- | --- | --- | --- | --- | --- | --- | --- | --- | --- | --- |
| Nc1n[nH]c2nnc(-c3c(-c4ccccc4)nn4ccccc34)cc12 | 105 | 100 | 97 | 99 | 102 | 94 | 97 | 77 | 99 | 82 |
| O=C1NC(=O)c2cc(Nc3ccc(F)cc3)c(Nc3ccc(F)cc3)cc21 | 115 | 107 | 109 | 95 | 106 | 110 | 100 | 82 | 98 | 65 |
| Cn1cnc2cc3c(Nc4cccc(Br)c4)ncnc3cc21 | 108 | 79 | 103 | 81 | 106 | 92 | 99 | 75 | 101 | 96 |
| Cc1nc2cc3nc(-c4cccs4)cnc3cc2n1C | 78 | 15 | 97 | 46 | 109 | 109 | 104 | 106 | 112 | 102 |
| CN(C)c1ccc(/C=C2\C(=O)Nc3ccccc32)cc1 | 79 | 14 | 101 | 30 | 114 | 92 | 89 | 86 | 96 | 100 |
| N#Cc1cnc2cnc(NCc3cccnc3)cc2c1Nc1ccc(F)c(Cl)c1 | 97 | 54 | 119 | 88 | 45 | 41 | 5 | 1 | – | – |
| CC#CC(=O)Nc1cc2c(Nc3ccc(F)c(Cl)c3)ncnc2cn1 | 113 | 42 | 105 | 86 | 102 | 100 | 99 | 77 | 93 | 91 |
| COc1ccc(OC)c2c(=S)c3ccccc3[nH]c12 | 109 | 108 | 99 | 102 | 96 | 96 | 87 | 94 | 89 | 84 |
| O=c1c2ccccc2[nH]c(=S)n1CCN1CCC(=C(c2ccc(F)cc2)c2ccc(F)cc2)CC1 | 105 | 97 | 106 | 85 | 116 | 111 | 92 | 114 | 93 | 40 |
| C[C@@H](N)[C@H]1CC[C@H](C(=O)Nc2ccncc2)CC1 | 99 | 102 | 107 | 106 | 95 | 83 | 96 | 80 | 104 | 93 |
| Cc1ccc(NC2=CC(=O)c3sc(C)nc3C2=O)cc1 | 104 | 112 | 93 | 92 | 99 | 102 | 102 | 106 | 91 | 89 |
| Nc1nc(Nc2ccc(S(N)(=O)=O)cc2)nn1C(=S)Nc1c(F)cccc1F | 82 | 39 | 83 | 24 | 3 | 0 | 53 | 16 | – | – |
| Nc1cccc(-c2cc3c(Oc4cccc(O)c4)ncnc3[nH]2)c1 | 48 | 10 | 48 | 8 | 92 | 40 | 94 | 85 | – | – |
| O=C1Nc2ccc(Br)cc2/C1=C\c1cc2c([nH]1)CCCC2 | 34 | 23 | 74 | 51 | 109 | 99 | 108 | 80 | 105 | – |
| CCN(CC)CCCCN1c2ccccc2Oc2ccc(Cl)cc21 | 126 | 104 | 119 | 108 | 131 | 138 | 95 | 147 | 126 | 113 |
| Oc1n[nH]c2nnc(-c3c(-c4ccccc4)nn4ccccc34)cc12 | 103 | 110 | 103 | 110 | 85 | 70 | 86 | 101 | 96 | 84 |

| Compound | residual activity [1] [%] | residual activity [2] [%] | residual activity [3] [%] | residual activity [4] [%] | residual activity [5] [%] | residual activity [6] [%] | residual activity [7] [%] | residual activity [8] [%] | residual activity [9] [%] | residual activity [10] [%] |
| --- | --- | --- | --- | --- | --- | --- | --- | --- | --- | --- |
| O=C(Nc1cccc(Nc2cc(Nc3cccc(C(F)(F)F)c3)ncn2)c1)C1CC1 | 110 | 109 | 98 | 93 | 93 | 87 | 103 | 112 | 90 | 96 |
| O=Nc1c(-c2c(O)[nH]c3ccccc23)[nH]c2ccccc12 | 87 | 37 | 84 | 26 | 53 | 9 | 90 | 54 | 95 | 64 |
| Nc1ccc2ncnc(NCCc3ccc(Oc4ccccc4)cc3)c2c1 | 87 | 43 | 97 | 95 | 104 | 109 | 103 | 124 | 99 | 76 |
| CNc1cc2c(Nc3cccc(Br)c3)ncnc2cn1 | 122 | 107 | 109 | 113 | 100 | 64 | 102 | 98 | 104 | 93 |
| O=C1NC(=O)/C(=C/c2ccc3c(c2)OC(F)(F)O3)S1 | 127 | 113 | 108 | 116 | 108 | 106 | 102 | 74 | 97 | 83 |
| Oc1c2ccccc2c2c3c(cccc13)N=N2 | 108 | 86 | 99 | 96 | 72 | 19 | 89 | 73 | 89 | 66 |
| CO[C@H]1[C@@H](OC)C[C@H](C)[C@@H](OC)C2=CC(=O)C=C(NC(=O)/C(C)=C/C=C/[C@H](OC)[C@@H](OC(N)=O)/C(C)=C/[C@@H]1C)C2=O | 114 | 107 | 108 | 80 | 112 | 96 | 79 | 70 | 94 | 75 |
| COc1cc2ncnc(Nc3ccc(Oc4ccccc4)cc3)c2cc1OC | 79 | 42 | 102 | 83 | 109 | 120 | 92 | 134 | 92 | 106 |
| Cc1nc(-c2ccccc2)c(-c2ccncc2)o1 | 89 | 83 | 99 | 92 | 114 | 102 | 94 | 85 | 118 | 88 |
| O=C1NC(=O)/C(=C\c2ccc3nccnc3c2)S1 | 116 | 109 | 97 | 106 | 111 | 98 | 71 | 70 | 98 | 85 |
| NC(=O)c1ccc2[nH]c(-c3ccc(Oc4ccc(Cl)cc4)cc3)nc2c1 | 115 | 121 | 107 | 128 | 105 | 107 | 106 | 129 | 106 | 103 |
| COc1ccc(C(=O)Nc2sc3c(c2C(N)=O)CCCC3)cc1OC | 87 | 86 | 89 | 97 | 95 | 96 | 97 | 95 | 102 | 87 |
| Oc1ccc(Nc2nc(-c3ccc(Cl)cc3)cs2)cc1 | 87 | 83 | 117 | 137 | 115 | 102 | 100 | 129 | 123 | 104 |
| COc1cccc(-c2cc(=O)c3ccccc3o2)c1N | 107 | 110 | 114 | 108 | 114 | 99 | 96 | 95 | 100 | 95 |
| CN(C)CCCn1cc(C2=C(c3c[nH]c4ccccc34)C(=O)NC2=O)c2ccccc21 | 121 | 78 | 106 | 65 | 63 | 15 | 60 | 20 | 30 | 7 |
| O=C1Nc2cc(Br)ccc2/C1=C1/Nc2ccccc2/C1=N\O | 30 | 6 | 36 | 11 | 42 | 37 | 89 | 97 | 83 | 83 |
